# Reference: the OligoGym collection
# Legend:
# Assay in all cases: pooled miR-30 sensor sort-seq; sequence = guide strand
# Conditions in all cases: shRNA
# MOBKL1B = molecular target: MOBKL1B
# MPG = molecular target: MPG
# MRC1L1 = molecular target: MRC1L1
# MTOR = molecular target: MTOR
# MTMR14 = molecular target: MTMR14
# MTG1 = molecular target: MTG1
# MTX3 = molecular target: MTX3
# MYST1 = molecular target: MYST1
# MYST4 = molecular target: MYST4
# MYRIP = molecular target: MYRIP
# MYO1F = molecular target: MYO1F
sequence,measurement,setting,value
TATGTGATAACAACAAGAGTGG,sensor-assay potency score (higher = more potent),MOBKL1B,-0.235
TTAATTCTTGAAGAGGTGCCAG,sensor-assay potency score (higher = more potent),MOBKL1B,-0.419
TGGTCGAAGAACTCCAACCCCA,sensor-assay potency score (higher = more potent),MPG,-1.62
TAACAACACAGTCAGCATCTTC,sensor-assay potency score (higher = more potent),MRC1L1,-0.367
TTATAGATTAAAAATTGCCTGG,sensor-assay potency score (higher = more potent),MRC1L1,-0.0737
TTGAGTATTTGTTCTGCTCATA,sensor-assay potency score (higher = more potent),MTOR,-0.623
TCGAAGAGCACAGTCCTCCTCC,sensor-assay potency score (higher = more potent),MTMR14,-0.118
TATAATTGGTTCTTCGGTCAAA,sensor-assay potency score (higher = more potent),MTOR,-0.45
TAGGAATCCGTCCTCGTTCGGG,sensor-assay potency score (higher = more potent),MTOR,-0.165
TATAGCTTTAACTCCTTCTGAG,sensor-assay potency score (higher = more potent),MTG1,-0.0288
TGAGATACAGTGTACCAGCAGC,sensor-assay potency score (higher = more potent),MTMR14,-0.892
TTTAGTTGAGTATTTGTTCTGC,sensor-assay potency score (higher = more potent),MTOR,0.462
TTCGTGTTTGGAATCACGCTGA,sensor-assay potency score (higher = more potent),MTMR14,0.52
TTACTATGTTTCACTGTCCTGG,sensor-assay potency score (higher = more potent),MTOR,-0.25
TTCTTCTCCCTGTAGTCCCGGA,sensor-assay potency score (higher = more potent),MTOR,-0.437
TTGAACAGGATTACTGGGCAGA,sensor-assay potency score (higher = more potent),MTMR14,-0.111
TTAGAAGGAAAACAAACTCATG,sensor-assay potency score (higher = more potent),MTOR,-1.25
TATCCCTTGACAATTCTGCAGA,sensor-assay potency score (higher = more potent),MTOR,-0.562
TTAGAAGCCACTGTCAGTGGGT,sensor-assay potency score (higher = more potent),MTOR,0.584
TTATTTTGTGATCTGTGTCAAA,sensor-assay potency score (higher = more potent),MTMR14,-0.837
ATAGCATTGGTCAACATTCTTG,sensor-assay potency score (higher = more potent),MTOR,-0.775
TTGACCACTGAAAACATCCCAG,sensor-assay potency score (higher = more potent),MTOR,0.0557
TAGCATTGGTCAACATTCTTGT,sensor-assay potency score (higher = more potent),MTOR,0.089
TTTGGAATCACGCTGAAACAGT,sensor-assay potency score (higher = more potent),MTMR14,-0.856
TTAATATTTATCTATGTGCTAC,sensor-assay potency score (higher = more potent),MTX3,-0.31
TGACAGGTATCGAAGCAGCTTG,sensor-assay potency score (higher = more potent),MTMR14,-1.11
TTGTTGGCTGCATTGTGCCGGG,sensor-assay potency score (higher = more potent),MTOR,-0.403
TTTCATGGGATGTCGCTTGTTT,sensor-assay potency score (higher = more potent),MTOR,0.0185
TTTGCTGAGCCGATCTACCAAC,sensor-assay potency score (higher = more potent),MTMR14,-1.14
TTGTCCACCTTCTCAGAGGAGG,sensor-assay potency score (higher = more potent),MTMR14,-1.29
TTCTCTGGAAACTTCTCTCGGG,sensor-assay potency score (higher = more potent),MTOR,-0.303
TTTGGTATTTGTGTCCATCAGC,sensor-assay potency score (higher = more potent),MTOR,-0.533
TATATTCTTCAACAGCAGCTAG,sensor-assay potency score (higher = more potent),MTOR,-0.667
TGAAACAGTAGTCTCGGCCAAA,sensor-assay potency score (higher = more potent),MTMR14,-1.3
TATTTGACTGACAGGTATCGAA,sensor-assay potency score (higher = more potent),MTMR14,-0.898
TAAATCTCGACCATAGGCCTGA,sensor-assay potency score (higher = more potent),MTOR,0.425
TTATTCTGATACAACATGGTGT,sensor-assay potency score (higher = more potent),MTOR,0.00722
TTTGATGAGCAGCTCAACTTGC,sensor-assay potency score (higher = more potent),MTOR,0.357
TCATCCTTTACACAGTTGGTAA,sensor-assay potency score (higher = more potent),MTG1,-1.44
TTTTGGGGAAACATATTGCAGC,sensor-assay potency score (higher = more potent),MTOR,-1.1
TTGGGTCTCATCATTAACCAGG,sensor-assay potency score (higher = more potent),MTOR,-0.739
TTTGTGTCCATCAGCCTCCAGT,sensor-assay potency score (higher = more potent),MTOR,-0.591
TCTCTGGAAACTTCTCTCGGGT,sensor-assay potency score (higher = more potent),MTOR,-0.556
TTATAGCTTTAACTCCTTCTGA,sensor-assay potency score (higher = more potent),MTG1,-0.275
TTTGTGATCTGTGTCAAACTGC,sensor-assay potency score (higher = more potent),MTMR14,0.417
TTGCGGTAGATCTCTTTCCCGG,sensor-assay potency score (higher = more potent),MYST1,-0.991
TTACTGTTAGCACAACACTTGT,sensor-assay potency score (higher = more potent),MYST4,-0.946
TTTGCCATCAACTTCGTGCACG,sensor-assay potency score (higher = more potent),MYST1,-0.42
ATTGCTAACTCGTACAGCCTGT,sensor-assay potency score (higher = more potent),MYRIP,-0.149
TTTAATAGTAAATTAAATCTTT,sensor-assay potency score (higher = more potent),MYRIP,-0.26
TATTTCATGTACTTGAGGCAGT,sensor-assay potency score (higher = more potent),MYST1,0.803
TTGGCTGCCACTGTCTTCCCAG,sensor-assay potency score (higher = more potent),MYO1F,-0.239
ATCTTCTGCAGGATTGTCGTGG,sensor-assay potency score (higher = more potent),MYRIP,-0.78
TACTTGAGGCAGTACTCGCAGA,sensor-assay potency score (higher = more potent),MYST1,-0.834
TACTTGACCATATTGAGGGATT,sensor-assay potency score (higher = more potent),MYST1,-1.22
AAAGTCGCTTCTGTCGTCCGTG,sensor-assay potency score (higher = more potent),MYO1F,-0.528
TTGTCCACATACTTCACCTTGG,sensor-assay potency score (higher = more potent),MYST1,-0.263
TTCTTCACTTTCTCTCGCCCAA,sensor-assay potency score (higher = more potent),MYO1F,-0.544
TTTGAGAACTGAGCCATCCTGA,sensor-assay potency score (higher = more potent),MYST4,0.202
TTGAGCACTGCCAAGTCGCCGA,sensor-assay potency score (higher = more potent),MYO1F,-0.541
TTGACTTGCTTGTGCTTGGGGG,sensor-assay potency score (higher = more potent),MYST1,0.169
TTACAGACAACAATCGTTGCTT,sensor-assay potency score (higher = more potent),MYST4,0.972
TTATCTCTTATAAACACTCTAA,sensor-assay potency score (higher = more potent),MYRIP,-0.392
TTTTGCTTTGAATCACACCAAC,sensor-assay potency score (higher = more potent),MYRIP,-1.21
TTTGAGGTGCTCCTCCACCAGC,sensor-assay potency score (higher = more potent),MYST1,-1.45
TTTTCGTATAATCTTCTGCAGG,sensor-assay potency score (higher = more potent),MYRIP,-1.35
TACAGCATCCTTCACTGTCTTG,sensor-assay potency score (higher = more potent),MYST1,-0.889
TTTTGCTCTTCTGTTTTCGTAT,sensor-assay potency score (higher = more potent),MYRIP,-0.368
TTGGCTTGTTTCTTGATCTTGG,sensor-assay potency score (higher = more potent),MYO1F,0.371
TTTGATGAGATCATCTTCTGGT,sensor-assay potency score (higher = more potent),MYST4,1.05
TACTTCTCTGAGTTCTTCTGTA,sensor-assay potency score (higher = more potent),MYST1,0.544
TAGTGTGTCGCTGAAGGTGAGG,sensor-assay potency score (higher = more potent),MYO1F,-0.748
TTCTGGAAGATCTCGAAGCCGT,sensor-assay potency score (higher = more potent),MYO1F,-0.863
TTTTCGATTGTACTTTTGCAGG,sensor-assay potency score (higher = more potent),MYST4,-1.34
TATTTCAGTATCATCATCCTGA,sensor-assay potency score (higher = more potent),MYST4,0.932
TTATTTTCTGTATAGCTTCAAG,sensor-assay potency score (higher = more potent),MYST4,-0.855
TCATTTTGCATGACCACGCGGG,sensor-assay potency score (higher = more potent),MYO1F,-0.396
TATACAATAACTGAAATGCTAA,sensor-assay potency score (higher = more potent),MYST4,-0.972
TGACACATAACACAGCATCAGC,sensor-assay potency score (higher = more potent),MYRIP,-1.31
TTCAGTAACGACATCCTTGTTT,sensor-assay potency score (higher = more potent),MYST4,-0.1
TTAAATAATAATTCCCACCTTC,sensor-assay potency score (higher = more potent),MYRIP,0.152
TAACACAACAATAGTTGCTTTT,sensor-assay potency score (higher = more potent),MYRIP,-1.01
TTGGTTGCGAGTGATCTTGCGC,sensor-assay potency score (higher = more potent),MYST1,-0.436
TTGATGGACAGTGTGCCCCGGA,sensor-assay potency score (higher = more potent),MYST1,-0.00673
